# Data from PubChem BioAssay (NCI).
# Compounds without any hit were thinned out: in the full panel of roughly 79,000, 15% have a hit. A number with no mark means an inactive call. Calls of active or inactive are those of the source. No stated cut-off is given here; in the data, active means growth inhibition above about 70%; inactive means the rest.
# Experiments:
# [1] = NCI Yeast Anticancer Drug Screen. Data for the rad50 strain (AID 155);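 further: 0% = growth of vehicle-only cultures of the same strain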; details: S. cerevisiae rad50 strain growth inhibition, stronger effect = higher value
# Method in brief: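 Genetically altered yeast (DNA repair pathway); compound treatment; growth inhibition vs vehicle ctrl.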
# [2] = NCI Yeast Anticancer Drug Screen. Data for the mec2-1 strain (AID 157); details: S. cerevisiae mec2-1 strain, stronger effect = higher value
# Method in brief: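 Compounds were applied to mec2-1 yeast cells. Their growth was then compared with that of vehicle-treated cultures to give growth inhibition.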
# [3] = NCI Yeast Anticancer Drug Screen. Data for the sgs1 mgt1 strain (AID 161);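 further: 0% = growth of cultures given vehicle only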; details: S. cerevisiae sgs1 mgt1 strain, stronger effect = higher value
# Method in brief: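 This yeast growth screen uses a strain with defined DNA-repair lesions; compound-treated growth is compared with vehicle-treated growth.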
# [4] = NCI Yeast Anticancer Drug Screen. Data for the cln2 rad14 strain (AID 165);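 further: 0% = growth equal to vehicle treated cultures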; details: S. cerevisiae cln2 rad14 strain, stronger effect = higher value
# Method in brief: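 Strain: cln2 rad14 yeast, altered in cell cycle control and DNA damage repair. Read-out: growth inhibition vs vehicle.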
# [5] = NCI Yeast Anticancer Drug Screen. Data for the bub3 strain (AID 167); details: S. cerevisiae bub3 mutant strain, stronger effect = higher value
# Method in brief: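 Yeast carrying a defined mutation is treated with each compound, and growth is compared with that of vehicle-exposed cells to give inhibition.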
# [6] = NCI Yeast Anticancer Drug Screen. Data for the mlh1 rad18 strain (AID 175); details: S. cerevisiae mlh1 rad18 strain growth inhibition, stronger effect = higher value
# Method in brief: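 A repair-deficient yeast strain is exposed to test compound, and growth is scored relative to vehicle-treated controls.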
# [7] = at 5.0 µM (retest, dose inferred, filed as 0.5)
# [8] = at 50.0 µM (retest, dose inferred, filed as 5.0)
SMILES,"growth inhibition [1, 7]","growth inhibition [1, 8]",growth inhibition ([1]; at 50.0 µM),"growth inhibition [2, 7]","growth inhibition [2, 8]",growth inhibition ([2]; at 50.0 µM),"growth inhibition [3, 7]","growth inhibition [3, 8]",growth inhibition ([3]; at 50.0 µM),"growth inhibition [4, 7]","growth inhibition [4, 8]",growth inhibition ([4]; at 50.0 µM),"growth inhibition [5, 7]","growth inhibition [5, 8]",growth inhibition ([5]; at 50.0 µM),"growth inhibition [6, 7]","growth inhibition [6, 8]",growth inhibition ([6]; at 50.0 µM)
CC(Nc1cc(Cl)cc(Cl)c1)c1ccncc1 (configuration not stated),1%,98% (active),37.2%,-26%,98% (active),56.4%,-31%,91% (active),43%,22%,98% (active),22%,-59%,99% (active),43.5%,-10%,98% (active),42.5%
O=C(CCC(NC(=O)OCc1ccccc1)C(=O)OCc1ccccc1)NC(CSCc1ccccc1)C(=O)NCC(=O)Oc1c(Cl)c(Cl)c(Cl)c(Cl)c1Cl (configuration not stated),8%,51%,31%,9%,32%,28.8%,7%,35%,64.2%,-7%,48%,45%,3%,59%,18.8%,8%,54%,60.7%
O=C1C=CC(=O)c2ccc(=O)ccc21,38%,99% (active),22.6%,25%,99% (active),-1.45%,38%,99% (active),25.9%,20%,98% (active),28.4%,27%,99% (active),-1.35%,71% (active),98% (active),51.2%
CN(C)CC(=O)OCC[N+](C)(C)C,-3%,-2%,-22.1%,-6%,-5%,-15.1%,-3%,-3%,-12.7%,-15%,-10%,56.4%,6%,30%,15.4%,-4%,1%,-15.9%
Cc1cc(C)c(O)c(Cc2cc(Cl)cc(Cc3cc(C)cc(C)c3O)c2O)c1,0%,91% (active),94% (active),1%,93% (active),92.5% (active),13%,93% (active),95.3% (active),6%,91% (active),95.2% (active),-9%,92% (active),93.5% (active),15%,92% (active),91.4% (active)
Oc1[nH]c2ccccc2c1N=NC(=S)N1CCCC1,15%,65%,33.5%,5%,64%,58.6%,7%,42%,54.6%,11%,48%,55%,26%,74% (active),61.6%,13%,68%,57.8%
Oc1cccc(Oc2cccc(Oc3ccccc3)c2)c1,1%,99% (active),99.4% (active),1%,99% (active),99.3% (active),-6%,99% (active),99.5% (active),-23%,99% (active),99% (active),30%,99% (active),99.4% (active),2%,99% (active),99.3% (active)
O=C1C(=O)C(Cl)=C(Cl)C(Cl)=C1Cl,-3%,97% (active),99.3% (active),7%,99% (active),99.7% (active),1%,95% (active),99.5% (active),-12%,98% (active),98.5% (active),-25%,97% (active),99.3% (active),-7%,98% (active),99.1% (active)
CN(C)CCC(=O)N1C/C(=C\c2ccc(Cl)c(Cl)c2)C(=O)/C(=C/c2ccc(Cl)c(Cl)c2)C1,98% (active),97% (active),91.7% (active),99% (active),98% (active),89.8% (active),99% (active),97% (active),88.2% (active),98% (active),98% (active),90% (active),99% (active),98% (active),91.3% (active),99% (active),97% (active),88.9% (active)
CCCCCCCCCCCC1=NCC(C)N1 (configuration not stated),-39%,26%,71.9% (active),2%,27%,-2.95%,-3%,1%,28.6%,-46%,-5%,44.4%,0%,36%,45%,-29%,15%,46%
COC(=O)CCC(C)C1CCC2C3CCC4CC(SC(=N)N)CCC4(C)C3CC(O)C12C (configuration not stated),95% (active),99% (active),99.1% (active),23%,99% (active),99.7% (active),98% (active),99% (active),99.7% (active),63%,99% (active),99.2% (active),99% (active),99% (active),99.3% (active),84% (active),99% (active),99.4% (active)
O=S(=O)(Nc1ccccc1)c1ccccc1C#Cc1ccccc1,-3%,91% (active),89.8% (active),-2%,92% (active),79.2% (active),10%,93% (active),86.9% (active),-70%,92% (active),74.3% (active),2%,64%,89.8% (active),3%,95% (active),91.5% (active)
Cc1c(N=Nc2ccc(Br)cc2)c(-c2ccccc2)nn1C(N)=S,-2%,93% (active),97.7% (active),1%,97% (active),97.5% (active),7%,97% (active),98% (active),-4%,94% (active),95.4% (active),7%,95% (active),96.5% (active),0%,97% (active),97.7% (active)
OC1c2ccccc2C2(O)C1C(c1ccccc1)C(c1ccccc1)C2(O)c1ccccc1 (configuration not stated),32%,95% (active),96.7% (active),-1%,97% (active),97% (active),25%,96% (active),98% (active),-4%,94% (active),95.1% (active),-1%,95% (active),94.8% (active),30%,94% (active),95.7% (active)
CC1=CC(O)(c2nc3ccccc3s2)CC(C)(C)C1 (configuration not stated),3%,60%,69.7%,6%,61%,56.1%,-1%,61%,64.2%,-2%,51%,47.7%,15%,31%,41.4%,-2%,69%,66.4%
O=C(CC(=O)c1ccccc1)CC(=O)c1ccccc1Cl,-1%,85% (active),88.1% (active),8%,88% (active),88% (active),-2%,90% (active),81.2% (active),-5%,81% (active),68.2%,-2%,95% (active),78.8% (active),0%,92% (active),85.7% (active)
CC(=O)CC1(O)C(=O)Nc2ccc(Br)cc21 (configuration not stated),1%,-2%,39%,0%,-3%,6.3%,-2%,1%,10.8%,-3%,8%,60.1%,6%,2%,0.8%,-5%,-8%,5.25%
COc1cc(C2CC(C)(OC)Oc3cc4c(cc32)OCO4)cc(OC)c1O (configuration not stated),1%,55%,14.9%,2%,16%,-5.5%,-3%,50%,28.8%,12%,37%,4.55%,10%,55%,-2.1%,0%,63%,31.2%
O=C(SCCCc1ccccc1)c1cc([N+](=O)[O-])cc([N+](=O)[O-])c1,98% (active),87% (active),75.7% (active),100% (active),98% (active),66.3%,99% (active),94% (active),85.8% (active),94% (active),89% (active),78.6% (active),98% (active),98% (active),66%,98% (active),94% (active),76.6% (active)
